Source: PubChem BioAssay (NCATS)
Results filed as inconclusive are left out. Active and inactive are the calls of the source. Calls come from the whole dose curve; as a rule, active = well fitted inhibition curve with a large enough effect; inconclusive = small, poorly fitted or top-dose-only effect; inactive = flat fitted curve, though single readings scatter.

Assays:
Assay in all cases: Cytotoxic Profiling of Annotated Libraries Using Quantitative High-Throughput Screening (AID 1296008); note: nearly all actives have a fitted effect of over 60% in size
Conditions in all cases: Five cell lines viability, CellTiter-Glo ATP luminescence, 48-72 h; max response: hits give low values
CRL-7250 = system: CRL-7250
In short: (§1)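 Cells exposed to compounds for 48 or 72 hr at 37 degrees Celsius. Viability read as ATP-coupled luminescence with CellTiter-Glo after 10 min at room temperature.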

HEK293 = system: HEK293
In short: as §1

HaCat = system: HaCat
In short: as §1

KB-3-1 = system: KB-3-1
In short: as §1

NIH3T3 = system: NIH3T3
In short: as §1

Measured: max response
% is set by controls: 0 for no effect and ±100 for the full control effect.

CCc1nnc(NS(=O)(=O)c2ccc(NC(=S)NC(=O)/C=C/c3ccc(F)cc3)cc2)s1
inactive: CRL-7250 | HEK293 -0.631% | HaCat | KB-3-1 | NIH3T3

COc1ccnc(CCc2nc3ncccc3[nH]2)c1
inactive: CRL-7250 -4.02% | HEK293 -80.6% | HaCat | KB-3-1 | NIH3T3 3.19%

CC1(C)Oc2ncnc(N)c2N=C1c1ccc(C2CCC(CC(=O)O)CC2)cc1 (stereo not given)
inactive: CRL-7250 3.48% | HEK293 0.549% | HaCat | KB-3-1 | NIH3T3 0.325%

O=C(O)CCc1ccc(NCc2cccc3c2CCCN3CCOc2ccccc2)cc1F
inactive: CRL-7250 0.539% | HEK293 0.703% | HaCat | KB-3-1 2.13% | NIH3T3

CC1(C)C(=O)N2c3ccccc3C(O)(CC(C(=O)O)n3cnc4ccccc4c3=O)C2N1O (stereo not given)
inactive: CRL-7250 0.472% | HEK293 -0.978% | HaCat | KB-3-1 4.14% | NIH3T3 1.17%

Cc1ccc(Cl)cc1N(CC(=O)Nc1c(F)cccc1F)S(C)(=O)=O
inactive: CRL-7250 -3.38% | HEK293 -7.88% | HaCat -2.84% | KB-3-1 5.59% | NIH3T3

CC(C)=CCc1c(O)cc2oc3cc(C)cc(O)c3c2c1C
inactive: CRL-7250 2.07% | HEK293 -2.32% | HaCat | KB-3-1 -6.44% | NIH3T3 3.67%

C=C1CCC2(OC1)OC1CC3C4CC=C5CC(O)CC(O[C@@H]6OC[C@H](OC(=O)C(O)C(C)CC)[C@H](O)[C@H]6O[C@@H]6O[C@@H](C)[C@H](O)[C@@H](O)[C@H]6O)C5(C)C4CCC3(C)C1C2C (stereo not given in full)
inactive: CRL-7250 -2.78% | HEK293 -1.63% | HaCat -7.88% | KB-3-1 | NIH3T3

CC(=O)c1c(C)cccc1O[C@@H]1O[C@H](CO)[C@@H](O)[C@H](O)[C@H]1O
inactive: CRL-7250 1.88% | HEK293 -3.42% | HaCat | KB-3-1 7.75% | NIH3T3

CCCC(=O)Nc1cccc(NC(=O)c2ccccc2Br)c1
inactive: CRL-7250 | HEK293 -4.38% | HaCat | KB-3-1 8.7% | NIH3T3 3.78%

CC(=O)OC1C(O)/C(C)=C\C2C(OC(=O)c3ccccc3)C(C)CC2(OC(C)=O)C(OC(C)=O)C(C)/C=C/C(C)(C)C1OC(C)=O (stereo not given)
inactive: CRL-7250 -1.02% | HEK293 -2.9% | HaCat | KB-3-1 7.33% | NIH3T3

CCC(C)/C=C(C)/C=C/C1=CC2=C(Cl)C(=O)C(C)(O)C(=O)C2(O)C(OC)O1 (stereo not given)
inactive: CRL-7250 -11.8% | HEK293 -3.29% | HaCat | KB-3-1 | NIH3T3

COc1cc([C@H]2OC[C@](O)(Cc3ccc(O[C@@H]4O[C@H](CO)[C@@H](O)[C@H](O)[C@H]4O)c(OC)c3)[C@@H]2CO)ccc1O
inactive: CRL-7250 -8.35% | HEK293 1.25% | HaCat | KB-3-1 0.848% | NIH3T3

O=C1C(Cl)=C(N2CCOCC2)C(=O)N1c1ccc(Cl)c(Cl)c1
inactive: CRL-7250 | HEK293 -3.24% | HaCat | KB-3-1 | NIH3T3

NC[C@H]1CCC[C@@H](CNC(=O)[C@@H](Cc2c[nH]c3ccccc23)NC(=O)N2CCC3(C=Cc4ccccc43)CC2)C1
inactive: CRL-7250 0.396% | HEK293 -6.44% | HaCat | KB-3-1 | NIH3T3 -1.79%

COC1OC(=O)C2=C1C1(C)CCCC(C)(C)C1CC2O (stereo not given)
inactive: CRL-7250 -6.21% | HEK293 1.96% | HaCat | KB-3-1 | NIH3T3

O=C(c1c2ccccc2cc2ccccc12)N1CCC(N2CCC[C@@H](C(=O)N3CCOCC3)C2)CC1
inactive: CRL-7250 2.01% | HEK293 -10.6% | HaCat | KB-3-1 | NIH3T3 -3.13%

C/C=C(\C)C(=O)OCC1OC(OC2OC(CO)C(O)C(O)C2O)C(O)C(O)C1O (stereo not given)
inactive: CRL-7250 | HEK293 -3.96% | HaCat | KB-3-1 | NIH3T3 -3.87%

CC(NC(=O)CC(=O)O)C(=O)Nc1ccccc1C(N)=O (stereo not given)
inactive: CRL-7250 -2.72% | HEK293 2.48% | HaCat -2.92% | KB-3-1 3.19% | NIH3T3

COc1cc2c(c(OC)c1O)C(c1ccc(O)cc1)C1C(=O)OC3C(COC(=O)C1=C2)OC(CO)(OC1OC(COC(=O)/C=C/c2ccc(OC4OC(C)C(O)C(O)C4O)cc2)C(O)C(O)C1O)C3O (stereo not given)
inactive: CRL-7250 2.78% | HEK293 -18.4% | HaCat | KB-3-1 -2.91% | NIH3T3

C[C@@H]1O[C@@H](O[C@H]2[C@H](Oc3cc(O)c(C(=O)CCc4ccc(O)cc4)c(O)c3)O[C@H](CO)[C@@H](O)[C@@H]2O)[C@H](O)[C@H](O)[C@H]1O
inactive: CRL-7250 2.09% | HEK293 -1.52% | HaCat | KB-3-1 | NIH3T3

C=C1CCC2C(C)(C(=O)OC)CCCC2(C)C1CCC1=CCOC1=O (stereo not given)
inactive: CRL-7250 3.38% | HEK293 2.4% | HaCat 1% | KB-3-1 | NIH3T3

CC1=CCC2C(C)(C)CCCC2(C)C1CC12OC1C(O)C(CO)=CC2O (stereo not given)
inactive: CRL-7250 3.52% | HEK293 -6.22% | HaCat -4.23% | KB-3-1 9.42% | NIH3T3

COc1ccc(CCC(=O)O)c(O[C@@H]2O[C@H](CO)[C@@H](O)[C@H](O)[C@H]2O)c1
inactive: CRL-7250 | HEK293 -2.75% | HaCat 3.93% | KB-3-1 -5.8% | NIH3T3

COc1cc(/C=C/C(=O)O[C@H]2C[C@@H]3C(C(=O)O)=CO[C@@H](O[C@@H]4O[C@H](CO)[C@@H](O)[C@H](O)[C@H]4O)[C@@H]3[C@H]2C)ccc1O
inactive: CRL-7250 | HEK293 | HaCat 3.27% | KB-3-1 | NIH3T3 1.34%

COC(=O)C1=CO[C@@H](O[C@@H]2O[C@H](CO[C@@H]3O[C@H](CO)[C@@H](O)[C@H](O)[C@H]3O)[C@@H](O)[C@H](O)[C@H]2O)[C@@H]2C(CO)=CC[C@H]12
inactive: CRL-7250 -2.64% | HEK293 1.28% | HaCat | KB-3-1 | NIH3T3

CC12CC34CC(O)C5C(CO)(CO)CC(=O)CC5(C)C3CC1C2C4 (stereo not given)
inactive: CRL-7250 -4.91% | HEK293 -0.711% | HaCat | KB-3-1 0.93% | NIH3T3 2.14%

Cc1ncc([N+](=O)[O-])n1C[C@H](O)CN1CCOCC1
inactive: CRL-7250 | HEK293 2.87% | HaCat | KB-3-1 | NIH3T3 -3.55%

COc1cccc(OC)c1-c1nc(C(=O)N[C@@H](CC(C)C)C(=O)O)cn1-c1ccnc2cc(Cl)ccc12
inactive: CRL-7250 | HEK293 -12.4% | HaCat 3.78% | KB-3-1 | NIH3T3

COC(=O)C1=COC(O[C@@H]2O[C@H](CO)[C@@H](O)[C@H](O)[C@H]2O)C2C(C)C(=O)CC12 (stereo not given in full)
inactive: CRL-7250 -2.22% | HEK293 -2% | HaCat -11.3% | KB-3-1 2.31% | NIH3T3

O=C(O)CC/C=C\C[C@H]1CO[C@@H](c2ccccc2Cl)O[C@H]1c1ccccc1O
inactive: CRL-7250 3.51% | HEK293 -2.35% | HaCat | KB-3-1 3.23% | NIH3T3

C[C@]12CCC[C@](C)(C(=O)O)C1CCC13CC(CO)C(CCC12)C3 (stereo not given in full)
inactive: CRL-7250 -1.66% | HEK293 2.28% | HaCat -11.1% | KB-3-1 8.03% | NIH3T3

O=C(/C=C/C=C/c1ccc2c(c1)OCO2)N1CCCCC1
inactive: CRL-7250 | HEK293 3% | HaCat 0.66% | KB-3-1 3.15% | NIH3T3

C=C(COC(=O)C(C)C)C1Oc2cc(C(C)=O)ccc2C1OC(=O)C(C)C (stereo not given)
inactive: CRL-7250 -10.7% | HEK293 1.24% | HaCat | KB-3-1 4.68% | NIH3T3 0.455%

CC1(C)CC[C@]2(C(=O)O)CC[C@]3(C)C(=CCC4[C@@]5(C)CC[C@H](O[C@@H]6O[C@H](C(=O)O)[C@@H](O)[C@H](O[C@@H]7O[C@H](CO)[C@H](O)[C@H](O)[C@H]7O)[C@H]6O[C@@H]6O[C@H](CO)[C@@H](O)[C@H](O)[C@H]6O)C(C)(C)C5CC[C@]43C)[C@@H]2C1 (stereo not given in full)
inactive: CRL-7250 3.2% | HEK293 -6.56% | HaCat | KB-3-1 | NIH3T3

CC1(C)C[C@H](O)C[C@@]2(C)[C@H]1[C@H](O)C=C1COC(=O)[C@@]12O
inactive: CRL-7250 | HEK293 2.99% | HaCat | KB-3-1 | NIH3T3

C=C1C2CCC3CC2(CC(O)C2(O)C1CC(OC1OC(CO)C(O)C(O)C1O)C2(C)C)CC3(C)O (stereo not given)
inactive: CRL-7250 -0.056% | HEK293 4.37% | HaCat -5.66% | KB-3-1 -0.357% | NIH3T3

CC(=O)O[C@H]1C[C@@H](O)C(C)(C)C2C[C@@H](OC(C)=O)[C@@]3(C)C4=CCC(C(CO)CC(O)C5OC5(C)C)[C@]4(C)CCC3[C@]21C (stereo not given in full)
inactive: CRL-7250 | HEK293 -1% | HaCat | KB-3-1 | NIH3T3 -1.52%

COc1cc(/C=C/C(=O)OCC2OC(OC3(CO)OC(CO)C(O)C3O)C(O)C(O)C2O)ccc1O (stereo not given)
inactive: CRL-7250 0.86% | HEK293 0.768% | HaCat 2.88% | KB-3-1 | NIH3T3

CCC(C)/C=C(C)/C=C/C1=CC2=C(Cl)C(=O)C(C)(OC(C)=O)C(=O)C2=CN1C(CC(=O)O)C(=O)O (stereo not given)
inactive: CRL-7250 4.26% | HEK293 4.62% | HaCat | KB-3-1 7.58% | NIH3T3 -16.9%

CC1(C)CC[C@]2(C(=O)O[C@@H]3O[C@H](CO)[C@@H](O)[C@H](O)[C@H]3O)CC[C@]3(C)C(=CCC4[C@@]5(C)CC[C@H](O[C@H]6O[C@H](CO)[C@@H](O)[C@H](O[C@@H]7O[C@H](CO)[C@@H](O)[C@H](O)[C@H]7O)[C@H]6O)C(C)(C)C5CC[C@]43C)[C@@H]2C1 (stereo not given in full)
inactive: CRL-7250 -1.95% | HEK293 -4.45% | HaCat | KB-3-1 4.79% | NIH3T3
